# A number with no mark means an inactive call.
# Assays:
# Experiment in all cases: log2 ratio of Biotin-Ahx-Ub-VS probe labelling (fragment/DMSO); higher = less target engagement (more negative = stronger competition), active = hit call of the paper (q ≤ 0.05, log2 ratio ≤ -1)
# Conditions in all cases: compound concentration: 200 uM; treatment time: 3 h
# OTUD6B = target: T1, OTUD6B (UniProt Q8N6M0)
# T1 sequence (whole entry): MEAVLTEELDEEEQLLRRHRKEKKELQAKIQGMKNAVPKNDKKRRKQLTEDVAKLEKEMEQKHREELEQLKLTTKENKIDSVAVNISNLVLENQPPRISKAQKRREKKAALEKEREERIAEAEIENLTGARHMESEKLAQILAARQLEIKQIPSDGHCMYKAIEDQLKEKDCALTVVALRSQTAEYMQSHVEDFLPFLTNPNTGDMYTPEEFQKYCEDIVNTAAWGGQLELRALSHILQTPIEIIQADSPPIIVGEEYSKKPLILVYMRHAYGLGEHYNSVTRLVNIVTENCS
# Procedure, shortened: (§1)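 Labelling with Biotin-Ahx-Ub-VS (0.5 µM final, 1 h) followed a 3 h triplicate treatment of HEK293T lysate (495 µg per sample, Tris/CHAPS/IGEPAL buffer with protease inhibitors) with fragment at 200 µM or vehicle. Labelled DUBs were NeutrAvidin-enriched, digested with LysC and trypsin, and run by diaPASEF LC-MS/MS. The values, average log2 fragment/vehicle ratios by unpaired t-test, come from global-median-normalised Spectronaut label-free quantities. Proteins with ≥2 unique peptides were used.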
# OTUD7B = target: T2, OTUD7B (UniProt Q6GQQ9)
# T2 sequence (whole entry): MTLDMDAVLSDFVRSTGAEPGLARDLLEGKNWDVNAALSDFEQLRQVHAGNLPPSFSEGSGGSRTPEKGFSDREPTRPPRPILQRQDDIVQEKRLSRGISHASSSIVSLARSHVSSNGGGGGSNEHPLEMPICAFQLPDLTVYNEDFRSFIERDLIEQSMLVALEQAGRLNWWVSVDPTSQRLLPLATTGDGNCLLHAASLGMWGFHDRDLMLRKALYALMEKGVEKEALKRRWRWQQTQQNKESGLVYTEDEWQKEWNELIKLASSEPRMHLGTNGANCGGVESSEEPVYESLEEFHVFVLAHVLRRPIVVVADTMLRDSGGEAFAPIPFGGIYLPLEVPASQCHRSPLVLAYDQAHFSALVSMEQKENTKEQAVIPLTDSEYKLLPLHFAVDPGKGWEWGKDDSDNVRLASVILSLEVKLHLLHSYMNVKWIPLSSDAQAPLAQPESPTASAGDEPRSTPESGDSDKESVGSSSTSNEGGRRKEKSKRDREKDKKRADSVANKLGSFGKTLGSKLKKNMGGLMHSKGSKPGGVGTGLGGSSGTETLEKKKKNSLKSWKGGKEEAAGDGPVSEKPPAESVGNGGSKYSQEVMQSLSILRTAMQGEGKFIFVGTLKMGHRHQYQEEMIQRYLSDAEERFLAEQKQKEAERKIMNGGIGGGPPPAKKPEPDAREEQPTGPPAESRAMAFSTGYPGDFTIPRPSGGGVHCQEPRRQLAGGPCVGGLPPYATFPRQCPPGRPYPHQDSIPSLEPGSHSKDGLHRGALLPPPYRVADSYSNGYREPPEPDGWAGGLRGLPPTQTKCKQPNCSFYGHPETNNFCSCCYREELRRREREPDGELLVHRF
# Procedure, shortened: as §1
# PRPF8 = PRPF8 (UniProt Q6P2Q9)
# Procedure, shortened: as §1
# PSMD7 = target: T3, PSMD7 (UniProt P51665)
# T3 sequence (whole entry): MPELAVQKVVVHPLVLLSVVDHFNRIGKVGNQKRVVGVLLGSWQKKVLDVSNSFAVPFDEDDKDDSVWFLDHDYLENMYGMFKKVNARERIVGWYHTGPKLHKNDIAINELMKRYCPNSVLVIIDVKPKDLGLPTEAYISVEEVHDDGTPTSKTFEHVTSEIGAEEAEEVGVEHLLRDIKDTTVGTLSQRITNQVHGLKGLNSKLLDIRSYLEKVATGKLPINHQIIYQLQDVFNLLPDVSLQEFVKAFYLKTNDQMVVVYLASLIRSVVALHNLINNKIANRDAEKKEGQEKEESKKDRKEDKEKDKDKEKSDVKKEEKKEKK
# Procedure, shortened: as §1
# UCHL1 = UCHL1 (UniProt P09936)
# Procedure, shortened: as §1
# UCHL3 = target: T4, UCHL3 (UniProt P15374)
# T4 sequence (whole entry): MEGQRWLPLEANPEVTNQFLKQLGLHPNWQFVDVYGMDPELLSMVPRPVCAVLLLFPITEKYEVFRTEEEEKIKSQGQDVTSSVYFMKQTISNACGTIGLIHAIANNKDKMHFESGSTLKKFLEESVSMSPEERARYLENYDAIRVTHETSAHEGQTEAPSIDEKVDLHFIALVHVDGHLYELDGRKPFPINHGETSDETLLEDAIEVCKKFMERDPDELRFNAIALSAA
# Procedure, shortened: as §1
# UCHL5 = target: T5, UCHL5 (UniProt Q9Y5K5)
# T5 sequence (whole entry): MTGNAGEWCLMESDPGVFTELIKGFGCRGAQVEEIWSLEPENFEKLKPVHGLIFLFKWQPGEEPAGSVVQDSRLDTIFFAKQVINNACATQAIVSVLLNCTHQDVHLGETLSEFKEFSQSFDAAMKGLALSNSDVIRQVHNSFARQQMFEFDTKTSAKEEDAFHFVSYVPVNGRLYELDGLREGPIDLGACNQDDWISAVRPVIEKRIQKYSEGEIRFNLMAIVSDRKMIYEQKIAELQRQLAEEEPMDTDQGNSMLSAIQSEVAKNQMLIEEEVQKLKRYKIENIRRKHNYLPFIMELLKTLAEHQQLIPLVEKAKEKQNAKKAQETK
# Procedure, shortened: as §1
# USP10 = USP10 (UniProt Q14694)
# Procedure, shortened: as §1
# USP15 = target: T6, USP15 (UniProt Q9Y4E8)
# T6 sequence (whole entry): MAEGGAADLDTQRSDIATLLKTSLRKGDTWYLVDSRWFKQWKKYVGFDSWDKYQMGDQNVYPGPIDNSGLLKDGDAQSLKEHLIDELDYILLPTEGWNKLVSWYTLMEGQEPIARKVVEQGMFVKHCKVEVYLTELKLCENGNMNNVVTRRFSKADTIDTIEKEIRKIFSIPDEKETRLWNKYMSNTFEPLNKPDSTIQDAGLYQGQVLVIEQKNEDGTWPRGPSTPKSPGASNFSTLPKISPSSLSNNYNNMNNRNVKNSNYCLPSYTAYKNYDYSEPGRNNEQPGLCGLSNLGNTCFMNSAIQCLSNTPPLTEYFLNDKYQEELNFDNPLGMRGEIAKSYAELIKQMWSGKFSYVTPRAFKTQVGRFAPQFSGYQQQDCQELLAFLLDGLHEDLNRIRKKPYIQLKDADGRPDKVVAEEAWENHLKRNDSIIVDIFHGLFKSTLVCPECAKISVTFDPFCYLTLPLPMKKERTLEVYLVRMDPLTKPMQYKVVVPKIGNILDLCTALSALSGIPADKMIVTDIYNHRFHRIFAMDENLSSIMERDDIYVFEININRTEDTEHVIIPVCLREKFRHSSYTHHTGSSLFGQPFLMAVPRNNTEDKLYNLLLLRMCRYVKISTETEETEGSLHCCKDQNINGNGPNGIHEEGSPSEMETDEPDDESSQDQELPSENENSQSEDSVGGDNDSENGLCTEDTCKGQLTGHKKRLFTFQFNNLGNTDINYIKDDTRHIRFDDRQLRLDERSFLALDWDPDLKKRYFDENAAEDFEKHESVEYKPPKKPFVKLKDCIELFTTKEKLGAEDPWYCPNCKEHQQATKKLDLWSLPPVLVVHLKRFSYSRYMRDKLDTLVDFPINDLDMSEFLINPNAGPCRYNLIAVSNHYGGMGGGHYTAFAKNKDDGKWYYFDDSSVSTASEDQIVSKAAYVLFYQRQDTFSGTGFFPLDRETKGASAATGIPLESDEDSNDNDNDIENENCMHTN
# Procedure, shortened: as §1
# USP16 = USP16 (UniProt Q9Y5T5)
# Procedure, shortened: as §1
# Chain of USP16 (Q9Y5T5 whole entry, looked up): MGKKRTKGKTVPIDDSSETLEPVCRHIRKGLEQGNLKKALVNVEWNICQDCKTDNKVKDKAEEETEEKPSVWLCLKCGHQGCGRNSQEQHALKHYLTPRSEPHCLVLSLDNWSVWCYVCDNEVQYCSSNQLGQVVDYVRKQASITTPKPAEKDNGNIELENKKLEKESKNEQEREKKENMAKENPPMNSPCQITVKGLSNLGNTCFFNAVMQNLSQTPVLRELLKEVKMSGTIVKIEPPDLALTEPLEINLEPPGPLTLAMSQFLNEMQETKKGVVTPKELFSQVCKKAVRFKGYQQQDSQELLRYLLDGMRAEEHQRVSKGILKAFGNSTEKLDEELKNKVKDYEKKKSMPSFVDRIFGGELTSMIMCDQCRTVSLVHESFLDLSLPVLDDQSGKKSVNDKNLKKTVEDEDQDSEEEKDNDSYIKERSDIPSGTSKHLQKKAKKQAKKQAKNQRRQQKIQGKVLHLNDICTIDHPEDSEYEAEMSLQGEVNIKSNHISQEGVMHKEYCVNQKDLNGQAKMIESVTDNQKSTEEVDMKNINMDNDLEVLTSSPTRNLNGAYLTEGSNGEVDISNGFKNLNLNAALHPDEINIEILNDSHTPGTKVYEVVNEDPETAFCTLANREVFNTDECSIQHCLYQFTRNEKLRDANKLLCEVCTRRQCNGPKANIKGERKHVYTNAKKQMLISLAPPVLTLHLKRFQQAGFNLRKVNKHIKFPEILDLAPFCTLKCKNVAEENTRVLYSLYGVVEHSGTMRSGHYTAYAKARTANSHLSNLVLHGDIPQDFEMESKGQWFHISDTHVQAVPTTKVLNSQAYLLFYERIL
# Chain of UCHL1 (P09936 whole entry, looked up): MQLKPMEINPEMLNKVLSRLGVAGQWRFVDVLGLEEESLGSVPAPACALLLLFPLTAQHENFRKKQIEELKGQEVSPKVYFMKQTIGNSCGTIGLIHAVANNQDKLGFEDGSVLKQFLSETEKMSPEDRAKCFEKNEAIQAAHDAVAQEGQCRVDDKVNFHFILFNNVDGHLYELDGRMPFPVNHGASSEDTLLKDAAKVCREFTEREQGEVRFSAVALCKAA
# Chain of USP10 (Q14694 whole entry): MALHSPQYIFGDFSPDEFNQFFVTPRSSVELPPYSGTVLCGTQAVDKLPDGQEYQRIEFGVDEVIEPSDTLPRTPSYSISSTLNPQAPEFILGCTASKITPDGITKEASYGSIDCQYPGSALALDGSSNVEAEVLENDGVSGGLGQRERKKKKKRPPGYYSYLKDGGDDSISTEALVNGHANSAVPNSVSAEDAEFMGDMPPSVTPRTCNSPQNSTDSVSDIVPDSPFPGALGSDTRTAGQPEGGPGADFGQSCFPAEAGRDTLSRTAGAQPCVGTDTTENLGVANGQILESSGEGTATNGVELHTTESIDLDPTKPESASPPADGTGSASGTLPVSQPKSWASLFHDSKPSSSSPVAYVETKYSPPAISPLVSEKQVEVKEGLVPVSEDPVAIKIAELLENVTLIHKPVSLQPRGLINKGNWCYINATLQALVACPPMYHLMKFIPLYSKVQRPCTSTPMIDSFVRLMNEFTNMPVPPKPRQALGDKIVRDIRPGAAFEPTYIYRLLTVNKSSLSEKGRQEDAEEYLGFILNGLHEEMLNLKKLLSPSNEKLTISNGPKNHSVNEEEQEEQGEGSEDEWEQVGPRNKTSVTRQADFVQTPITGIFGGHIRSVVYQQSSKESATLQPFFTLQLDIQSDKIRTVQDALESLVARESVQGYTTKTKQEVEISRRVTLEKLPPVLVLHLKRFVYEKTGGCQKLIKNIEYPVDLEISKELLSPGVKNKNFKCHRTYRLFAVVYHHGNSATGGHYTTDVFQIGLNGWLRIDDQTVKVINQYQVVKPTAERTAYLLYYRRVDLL
smiles,measurement,setting,value
CS(=O)(=O)c1ccc(CNC(=O)CCl)cc1,log2 ratio of Biotin-Ahx-Ub-VS probe labelling,OTUD6B,-0.168
same,log2 ratio of Biotin-Ahx-Ub-VS probe labelling,OTUD7B,-0.575
same,log2 ratio of Biotin-Ahx-Ub-VS probe labelling,PRPF8,-0.126
same,log2 ratio of Biotin-Ahx-Ub-VS probe labelling,PSMD7,-0.155
same,log2 ratio of Biotin-Ahx-Ub-VS probe labelling,UCHL1,-1.33 (active)
same,log2 ratio of Biotin-Ahx-Ub-VS probe labelling,UCHL3,0.301
same,log2 ratio of Biotin-Ahx-Ub-VS probe labelling,UCHL5,-0.165
same,log2 ratio of Biotin-Ahx-Ub-VS probe labelling,USP10,-0.141
same,log2 ratio of Biotin-Ahx-Ub-VS probe labelling,USP15,-0.268
same,log2 ratio of Biotin-Ahx-Ub-VS probe labelling,USP16,-0.251

# — the supplement of paper PMC11732987, “Enantioselective OTUD7B fragment discovery through chemoproteomics screening and high-throughput optimisation” (Communications Chemistry, 2025)
